Screens: PubChem, National Center for Advancing Translational Sciences (NCATS)
Pf growth 96h: Primary qHTS for delayed death inhibitors of the malarial parasite plastid, 96 hour incubation | P. falciparum luciferase reporter growth, 96 h | Potency, µM (highest dose often 28.7 µM), inactives show top-dose activity change, negative = inhibition, most hits filed as inhibitors | 320,000 compounds, 6.9% hits; note: % is set by controls: 0 for no effect and ±100 for the full control effect
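Luminescence readout: decreased luciferase signal marks inhibited growth of reporter-expressing P. falciparum in infected red cells (2% hematocrit, 0.05% parasitemia final), exposed to compound two generations (96 h, 37 C, 5% CO2).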
Pf growth 48h: Primary qHTS for delayed death inhibitors of the malarial parasite plastid, 48 hour incubation; P. falciparum luciferase growth in erythrocytes, 48 h; Potency, µM (highest dose often 28.7 µM), for the others: at the top dose activity change, negative = inhibition, most hits filed as inhibitors; 310,000 compounds, 5.9% hits; AID 504832, 2011; note: % is set by controls: 0 for no effect and ±100 for the full control effect
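First compound was added to culture medium, then infected red cells at 0.1% parasitemia and 2% hematocrit (final). After incubation at 37 C under 5% CO2, luciferase detection reagent was dispensed and light output recorded.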
AMA1-RON2 inh: qHTS for Inhibitors of AMA1-RON; Towards Development of Antimalarial Drug Lead: Primary Screen. AlphaScreen AMA1-biotinylated RON2 peptide binding. 360,000 compounds, 0.2% hits. Potency, µM (top dose mostly 58.2 µM), for the others: at the top dose activity change, negative = inhibition, hits mostly inhibitors;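 note: 0% = vehicle wells and -100% = peptide control; nearly all actives have a fitted effect of over 45% in size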
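AMA1 (3D7) with his tag at 25 nM final met compounds first, then biotinylated RON2 peptide at 25 nM; detection used donor plus acceptor beads, 10 µg/mL apiece, read by AlphaScreen after 30 min at room temperature.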
NS1 function inh: qHTS Assay for Inhibitors of Influenza NS1 Protein Function; Potency, µM (series often up to 46.1 µM), for the others: top-dose activity, positive = more growth; 270,000 compounds, 0.4% hits; AID 2326, 2010; calls by dose curve; note: actives are rising curves; nearly all actives have a fitted effect of over 50% in size
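Recovery from NS1-induced slow growth read by OD600 in budding yeast switched to galactose assay medium (pH 6.0, -URA) at 1:100 dilution. Compound 23 nl per well; the matching strain lacking NS1 serves as control.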
Sm TGR block: qHTS Assay for the Inhibitors of Schistosoma Mansoni Peroxiredoxins | 360,000 compounds, 3% hits | AID 485364, 2010 | Schistosoma mansoni thioredoxin glutathione reductase (TGR), Q962Y6 | purified TGR, DTNB reduction, TNB absorbance 405 nm | Potency, µM (titrated, usually from 114 µM), for the others: top-dose activity change, negative = inhibition, most hits filed as inhibitors; note: % is set by controls: 0 for no effect and ±100 for the full control effect; nearly all actives have a fitted effect of over 60% in size
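First, TGR (20 nM dispensed) and NADPH were mixed with compound. Second, a 15 min room-temperature incubation followed. Third, further NADPH and then DTNB were added to start the reaction. Finally, TNB absorbance was monitored kinetically.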
Numbers without * were called inactive; ? = inconclusive; . = no result given; [ ] = dose if it differs, or a comment. Sampled rows, rich in hits. Any-hit rate of the full collection: about 11%. Unless noted, calls come from the whole dose curve; as a rule, active = well fitted curve in the direction sought with a large enough effect; inconclusive = small, poorly fitted or top-dose-only effect, or another doubt; inactive = no such curve, though single readings can be large; an effect the other way counts as inactive or inconclusive. Potency is the fitted concentration of half-maximal effect.

SMILES	Pf growth 96h	Pf growth 48h	AMA1-RON2 inh	NS1 function inh	Sm TGR block
COc1ccc(/C=C2\CCc3c2nc2ccccc2c3C(=O)O)cc1OC	119.1%	48.5%	3.9%	9.4%	-14.8%
COc1ccc(N(CC(=O)N2CCN(c3cc(C)ccc3C)CC2)S(=O)(=O)c2c(C)noc2C)cc1	13.1µM*	9.28µM*	9.5%	1.3%	4.0%
COc1ccc(-c2cc(=O)c3c(OC)c(OC)c(OC)cc3o2)cc1	11.7µM*	?	-6.3%	-6.3%	-5.3%
COc1cc(NC(=O)CCc2nnc3ccc(N4CCCCC4)nn23)cc(OC)c1OC	10.4µM*	?	1.4%	8.1%	-4.8%
Cc1noc(C)c1COc1cccc(C(=O)N(C)Cc2nc3ccccc3c(=O)[nH]2)c1	?	?	74.1%	.	-17.5%
COCCn1c(SCc2csc(-c3ccccc3)n2)nc2ccccc21	11.7µM*	-14.5%	-0.4%	-42.2%	-5.4%
Cc1cc(NC(=O)CN(c2cccc(C)c2C)S(=O)(=O)c2ccccc2)ccc1Br	.	.	.	.	12.7%
Cc1ccc(CS(=O)(=O)CCC(=O)O)cc1	?	16.9%	1.8%	.	-10.7%
Cc1ccc(SCC(=O)NNC(=O)CNC(=O)c2ccc(Br)cc2)cc1	.	.	78.9%	.	.
COc1ccc(-c2[nH][nH]c(=O)c2NC(=O)c2ccccc2Br)cc1	.	.	2.5%	.	.
CCOC(=O)C1=C[C@]2(CC)CCCN3CCc4c(n1c1ccccc41)[C@@H]32	3.7µM*	5.22µM*	-4.1%	4.4%	?
COc1ccc(CCNC(=O)c2cc(S(=O)(=O)N3CCCCC3)ccc2Cl)cc1	?	2.6%	-3.4%	.	-6.7%
O=C(c1ccccc1)n1nnc2ccccc21	26.1%	21.4%	-3.3%	5.9%	15.8µM*
CCOC(=O)C1Nc2ccc(Br)cc2C2C=CCC12 (stereo unspecified)	13.1µM*	?	-20.3%	12.5%	28.2µM*
Cn1c(CN2CCN(C(=O)c3ccc(F)cc3)CC2)nc2cc([N+](=O)[O-])ccc21	13.1µM*	?	-14.8%	-6.9%	-4.8%
Nc1nonc1-n1nnc(C(=O)N/N=C/c2ccc(Cl)cc2Cl)c1CN1CCOCC1	-4.9%	58.2%	0.7%	18.1%	-0.3%
CCOC(=O)Nc1ccc2nc(N3CCCCCC3)sc2c1	164.4%	111.1%	-3.5%	-40.5%	-1.3%
CCCOC(=O)Nc1ccc([As](=O)(O)O)cc1NC(=O)OCCC	?	?	8.3%	-5.0%	12.6µM*
CCOC(=O)C1CCCN(Cc2ccc(OCc3ccccc3)cc2)C1 (stereo unspecified)	?	-42.0%	0.0%	0.3%	-0.8%
CCOc1ccc(NC(=O)Cn2ccn(-c3ccc(F)c(F)c3)c(=O)c2=O)cc1	.	.	.	.	-1.0%
COc1ccc(C(OCC(O)CNC(C)c2ccccc2)c2ccc(OC)cc2)cc1 (stereo unspecified)	?	10.4µM*	8.5%	-1.3%	-8.7%
CCOc1cc(C2c3c(oc4ccccc4c3=O)C(=O)N2c2nccs2)ccc1O (stereo unspecified)	-4.4%	15.1%	-2.1%	4.5%	-14.7%
O=C(c1ccc2c(=O)n3c(nc2c1)CCCCC3)N1CCN(c2ccc([N+](=O)[O-])cc2)CC1	14.9%	-17.4%	0.3%	19.4%	-2.9%
COc1cc(/C=N/n2c(=S)[nH]nc(C)c2=O)cc([N+](=O)[O-])c1O	14.7µM*	64.0%	75.6%	10.7%	?
CCN(c1ccccc1)S(=O)(=O)c1ccc(OC)c(NC(=O)C2CC(=O)N(Cc3ccccc3)C2)c1 (stereo unspecified)	13.1µM*	6.57µM*	-2.6%	-66.9%	1.8%
SMILES	Pf growth 96h	Pf growth 48h	AMA1-RON2 inh	NS1 function inh	Sm TGR block
CCCNC(=O)c1ccc(N2CC3CC(C2)c2cccc(=O)n2C3)c(NC(=O)Nc2ccc(CC)cc2)c1 (stereo unspecified)	5.3%	?	-11.5%	14.8%	5.2%
C=C(C)Cn1c(=O)c2c(nc3n2CCN3c2ccc(F)cc2)n(C)c1=O	.	.	.	.	-11.2%
Cc1ccccc1NC(=S)N=Nc1c(O)n(C)c2ccc(S(=O)(=O)N3CCOCC3)cc12	7.8%	3.29µM*	49.6%	?	3.1%
CC(C)(C)NC(=O)C(OC(=O)Cn1nnc(-c2ccc(F)cc2)n1)c1ccncc1 (stereo unspecified)	9.28µM*	17.5%	8.4%	-16.9%	-15.4%
CSc1nc(N2CCN(C)CC2)c2ccccc2n1	14.7µM*	-9.7%	10.7%	1.7%	?
O=C(CN1C(=O)c2ccccc2C1=O)NCCOc1ccccc1	22.2%	11.8%	-3.0%	-0.8%	10.5%
CC(=O)N1CCC(c2c[nH]c3ccccc23)CC1	3.8%	110.7%	-17.8%	1.8%	1.0%
Cc1ccc2c(=O)c(C(=O)c3cccc(Cl)c3)cn(CC(=O)NCc3ccc(F)cc3)c2n1	.	.	.	.	4.8%
O=C(OC(c1ccccc1)c1nccc2ccccc12)c1cc([N+](=O)[O-])cc([N+](=O)[O-])c1 (stereo unspecified)	10.4µM*	-14.5%	-25.9%	6.6%	-0.4%
COc1ccc(OC)c2[nH]c(=O)c(CCNC(=O)c3ccc(S(=O)(=O)N4CCCCC4)cc3)cc12	54.8%	9.28µM*	0.5%	-32.9%	7.5%
CCc1ccc(CNc2ccc3c(c2)ncn3C(C)(C)C)cc1	-27.2%	-15.4%	-24.1%	-2.3%	-0.9%
Cc1ccc(N2CCN(CCCN3C(=O)C4CCCN4C3=O)CC2)cc1 (stereo unspecified)	-41.9%	-14.6%	-5.8%	13.0%	-0.2%
Cc1cc(Cl)ccc1NC(=O)CSc1nnc(-c2ccncc2)n1Cc1ccco1	?	-20.3%	-10.1%	3.9%	44.7µM*
Cc1ccn(CC(=O)N2CCCC(N3CCN(c4ccccc4F)CC3)C2)n1 (stereo unspecified)	13.1µM*	10.6%	-14.7%	4.7%	-20.7%
Cc1ccc(-c2nc(CS(=O)CC(=O)NC3CCCC(C)C3C)c(C)o2)cc1 (stereo unspecified)	-11.3%	21.3%	-6.5%	-4.2%	44.7µM*
CC(=O)c1sc2nc(-c3ccco3)ccc2c1N	266.8%	171.8%	-1.4%	-2.7%	0.891µM*
NCC(O)COCCC12CC3CC(CC(C3)C1)C2 (stereo unspecified)	-0.8%	9.3%	13.4%	?	1.3%
CCOC(=O)C1CCCN(Cc2c(C(=O)N3CCCCC3)nc3c(C)cccn23)C1 (stereo unspecified)	23.1%	-12.1%	8.4%	-3.1%	-8.5%
O=C(c1ccc(S(=O)(=O)c2ccccc2Cl)c([N+](=O)[O-])c1)N1CCCCCC1	13.1µM*	?	1.7%	-7.9%	-22.7%
Cc1ccc(C)c(NC(=O)COC(=O)CCNC(=O)c2ccco2)c1	-24.9%	-21.1%	-7.1%	.	-15.2%
COc1ccccc1C(=O)Nc1ccnn1C1CCN(C/C=C/c2ccc(F)cc2)CC1	-12.6%	11.7µM*	0.0%	16.8%	-19.4%
CCC1CN(C(=O)Nc2ccccc2F)c2cc(C)ccc2O1 (stereo unspecified)	.	.	.	.	0.6%
